Screens (PubChem)
ALR H2O2 inh – human ALR oxidase inhibition via reduced H2O2; 3.8% of 290,000 active; inhibition, % (no concentration beside the values); purified ALR, DTT oxidation, H2O2 HRP-luminol luminescence; P55789;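 active = mean replicate inhibition above about 79%, with every replicate also reaching it, limit read from the data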
Target sequence (P55789 whole entry, looked up): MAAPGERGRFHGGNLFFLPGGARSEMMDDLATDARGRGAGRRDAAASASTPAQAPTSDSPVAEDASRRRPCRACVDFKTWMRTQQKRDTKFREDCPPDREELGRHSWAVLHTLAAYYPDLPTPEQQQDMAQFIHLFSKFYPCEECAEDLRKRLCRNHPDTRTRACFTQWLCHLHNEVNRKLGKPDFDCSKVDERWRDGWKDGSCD
Mot1-301 SUMO – SUMOylation pathway inhibition by Mot1-301 growth rescue; S. cerevisiae Mot1-301 growth rescue, ATP luminescence, 38.5C; percent above DMSO median, 100 means doubled; growth rescue, % at 18.8 µM; 1% of 320,000 active; AID 2716;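 active = every valid replicate shows activation above 250% relative to neutral control wells; inactive = the rest, any valid replicate at or below 250%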;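 also: OY570 slx delta 5 strain wells were the positive control but not used for scaling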
AI-2 QS modul – modulates the Vibrio harveyi AI-2 quorum sensing system. Vibrio harveyi JMH597 AI-2 luminescence/OD600 ratio, 9 h; active compounds read low; strain lacks LuxN and CqsS sensors; 0 = neutral-control median. activity change, % at 7.5 µM. 0.4% of 300,000 active; in the data active = activity change below about -75%, passing the limit was not always enough;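 also: luminescence divided by OD600 gain over 9 h not by final OD600 alone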
HIF act – HIF pathway transcriptional activation | U2OS HRE-luciferase reporter, luminescence; normalized: DMSO 0%, desferrioxamine 100% | activation, % at 7.5 µM (by protocol) | 0.32% of 300,000 active | AID 1910;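 active = mean activation of at least 10% of the iron chelator positive control signal, with at least half of replicates also reaching 10%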
* marks the source's active call; other numbers are inactive results. A selection: hits, their analogues and other compounds. The true share with any hit is near 4.8%.

For CCCN1CCN(C(=O)c2oc3ccccc3c2NC(=O)COc2ccc(OC)cc2)CC1 the results were ALR H2O2 inh 1, Mot1-301 SUMO 12, AI-2 QS modul 4 and HIF act 0.
O=C(CSC1=NC2(CCCCCC2)N=C1c1ccccc1)Nc1ccc2c(c1)OCCO2 was read as ALR H2O2 inh 98*, Mot1-301 SUMO -18, AI-2 QS modul 4 and HIF act 0.
Screening COc1ccc(-n2c(SCC(=O)Nc3ccc(Br)cc3)nc(O)cc2=O)cc1 returned ALR H2O2 inh 99*, Mot1-301 SUMO -10, AI-2 QS modul 1 and HIF act 0.
`COc1cccc(-c2c(C(=O)N/N=C(\C)c3cccnc3)nnn2-c2nonc2N)c1` gave ALR H2O2 inh -2, Mot1-301 SUMO -12 and AI-2 QS modul 25.
Screening COc1ccc(CSc2nc(C)[nH]c2[N+](=O)[O-])cc1[N+](=O)[O-] returned ALR H2O2 inh 100*, Mot1-301 SUMO -2, AI-2 QS modul 19 and HIF act 0.
`O=S(=O)(NCc1ccccc1)c1cccc2nonc12` gave ALR H2O2 inh 99*, Mot1-301 SUMO -9, AI-2 QS modul 28 and HIF act 0.
For Cc1nc(NS(=O)(=O)c2ccccc2)sc1NC(=O)Nc1ccc(Cl)cc1 the results were ALR H2O2 inh 74, Mot1-301 SUMO 168, AI-2 QS modul 49 and HIF act -1.
For CCC(C(=O)OC(C)C)c1ccc2ccccc2c1 (stereo unspecified) the results were ALR H2O2 inh -6 and Mot1-301 SUMO 29.
`O=c1c(Cl)cc(Cl)nn1-c1ccccc1` gave ALR H2O2 inh 98*, Mot1-301 SUMO -22, AI-2 QS modul 22 and HIF act 0.
`O=C(CC1OC(=O)c2ccccc21)Nc1cc(Cl)ccc1N1CCCC1` (stereo unspecified) gave ALR H2O2 inh 97*, Mot1-301 SUMO -17, AI-2 QS modul 18 and HIF act -1.
Screening O=C(O)CCc1ccc(-c2cccs2)n1CCc1ccccc1 returned ALR H2O2 inh 99*, Mot1-301 SUMO 0, AI-2 QS modul 4 and HIF act 1.
CC1CC(C)CN(S(=O)(=O)c2ccc3oc(=O)ccc3c2)C1 (stereo unspecified) was read as ALR H2O2 inh -2, Mot1-301 SUMO 9, AI-2 QS modul 37 and HIF act 0.
COCc1cc(=O)n2[nH]cc(-c3ccsc3)c2n1 was read as ALR H2O2 inh 99*, Mot1-301 SUMO -12, AI-2 QS modul 41 and HIF act -1.
`Cc1nn(C(=O)c2cccnc2)c(C)c1C` gave ALR H2O2 inh -11, Mot1-301 SUMO -5, AI-2 QS modul 6 and HIF act 0.
`COc1ccc(N2C(=O)CC(NNc3ncc(Cl)cc3Cl)C2=O)cc1` (stereo unspecified) gave ALR H2O2 inh 84*, AI-2 QS modul 29 and HIF act 0.
Screening CC(C)(C)[C@H]1COC(=O)CCCC/C=C\C[C@H](CC(=O)NCCO)C(=O)N1 returned ALR H2O2 inh -5 and Mot1-301 SUMO -4.
`Cc1ccc([N+](=O)[O-])cc1NC(=O)CSc1n[nH]c(-c2cccnc2)n1` gave ALR H2O2 inh -7, Mot1-301 SUMO 3, AI-2 QS modul 17 and HIF act 0.
For O=C(N/N=C\c1cccc(Cl)c1)c1ccc(Cn2cccn2)o1 the results were ALR H2O2 inh 88*, Mot1-301 SUMO -13, AI-2 QS modul 17 and HIF act -1.
For CCCCn1c(-c2nn(C)c(C)c2Cl)n[nH]c1=S the results were ALR H2O2 inh 48, Mot1-301 SUMO -12, AI-2 QS modul -10 and HIF act 0.
`Cc1ccc(NC(=O)C(C)OC(=O)COc2cccc(C(F)(F)F)c2)cc1` (stereo unspecified) gave ALR H2O2 inh -1 and Mot1-301 SUMO 1.
`CCC(=O)NC(=S)Nc1ccc(NC(=S)NC(=O)c2ccc(C)cc2)cc1` gave ALR H2O2 inh -7, Mot1-301 SUMO 7, AI-2 QS modul 14 and HIF act 0.
`CCOC(=O)c1sc2nc(C)nc(N3CCN(S(=O)(=O)c4ccccc4)CC3)c2c1C` gave Mot1-301 SUMO 11.
Screening COC(=O)c1ccc(CSc2n[nH]c(=S)s2)o1 returned ALR H2O2 inh 92*, Mot1-301 SUMO 3, AI-2 QS modul 35 and HIF act 0.
For Cc1ccc(NC(=O)c2ccc([N+](=O)[O-])s2)cc1S(=O)(=O)N1CCOCC1 the results were ALR H2O2 inh -26 and Mot1-301 SUMO -2.
